# Values of other authors in PubChem BioAssay AID977611.
# Several values for one entry are separate records, joined by “and”; a condition that tells them apart may be missing. Identical values can stand only once. Hit rate of the full screen: of about 3,900 compounds, about 3,900 (100%) were called active. No cut-off is given here; in the data, nearly all actives have Kd up to about 4200 µM. So high a share suggests a set chosen from earlier hits. Some of the results follow.
# Assay: PubChem AID 977611
# Details: PDB protein-ligand complexes, literature Kd
row,SMILES,Kd
1,NC(=O)c1ccc[n+]([C@@H]2O[C@H](COP(=O)([O-])OP(=O)(O)OC[C@H]3O[C@@H](n4cnc5c(N)ncnc54)[C@H](O)[C@@H]3O)[C@@H](O)[C@H]2O)c1,80 µM (active) and 63.7 µM (active)
2,Nc1ncnc2c1ncn2[C@@H]1O[C@H](COP(=O)(O)OP(=O)(O)O)[C@H]2O[C@]3(O[C@H]21)C([N+](=O)[O-])=CC([N+](=O)[O-])=CC3[N+](=O)[O-] (stereo partly drawn),2100 nM (active)
3,O=P(O)(O)OC1C(OP(=O)(O)O)C(OP(=O)(O)O)C(OP(=O)(O)O)C(OP(=O)(O)O)C1OP(=O)(O)O (stereo not drawn),180 nM (active)
